Results reported in PubChem BioAssay AID1159580 (chemical genetic matrix, 2015).
The campaign covered roughly 5,500 compounds. About 2,000 (36%) were called active. Not shown: some 18% with an inconclusive outcome. Cut-off read from the data, not from the text of the source: active = normalized growth mostly below about 0.91 (no sharp cut-off); inconclusive = no clear call, values can overlap the other calls; inactive = mostly above about 0.92. Some of the results follow.

Experiment: chemical genetic growth profiling, strain panel (AID 1159580);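 note: tested at 20 µM; growth read once vehicle control cultures reached saturation at 30 °C; 1 = growth at the plate median or of vehicle wells; lower values mean less growth of the strain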
Settings: growth OD

Measured: normalized growth

CC1(C)S[C@@H]2[C@H](NC(=O)[C@H](NC(=O)N3CCNC3=O)c3ccccc3)C(=O)N2C1C(=O)O (stereo partly drawn)
inactive: S. cerevisiae deletion strains, locus YJR075W, strain HOC1, stronger effect = lower value 1.01 | S. cerevisiae deletion strains, locus YKL009W, strain mrt4, stronger effect = lower value 0.967 | S. cerevisiae deletion strains, locus YKL068W, stronger effect = lower value 0.979 | S. cerevisiae deletion strains, locus YKL085W, strain MDH1 (second series), stronger effect = lower value 0.998 | S. cerevisiae deletion strains, locus YKL085W, strain MDH1, stronger effect = lower value 0.998 | S. cerevisiae deletion strains, locus YKL160W, strain elf1, stronger effect = lower value 0.957 | S. cerevisiae deletion strains, locus YKL190W, strain CNB1, stronger effect = lower value 0.995 | S. cerevisiae deletion strains, locus YKR001C, strain vps1, stronger effect = lower value 1 | S. cerevisiae deletion strains, locus YKR026C, strain gcn3, stronger effect = lower value 0.999 | S. cerevisiae deletion strains, locus YKR091W, strain srl3, stronger effect = lower value 0.974 | S. cerevisiae deletion strains, locus YLL001W, strain dnm1, stronger effect = lower value 0.957 | S. cerevisiae deletion strains, locus YLL026W, stronger effect = lower value 0.984 | S. cerevisiae deletion strains, locus YLL041C, strain sdh2, stronger effect = lower value 0.983 | S. cerevisiae deletion strains, locus YLR027C, strain aat2, stronger effect = lower value 0.976 | S. cerevisiae deletion strains, locus YLR039C, strain RIC1, stronger effect = lower value 1 | S. cerevisiae deletion strains, locus YLR058C, strain SHM2, stronger effect = lower value 0.989 | S. cerevisiae deletion strains, locus YLR102C, strain apc9, stronger effect = lower value 0.992 | S. cerevisiae deletion strains, locus YLR113W, strain HOG1, stronger effect = lower value 0.956 | S. cerevisiae deletion strains, locus YLR221C, strain rsa3, stronger effect = lower value 0.964 | S. cerevisiae deletion strains, locus YLR258W, strain gsy2, stronger effect = lower value 0.988 | S. cerevisiae deletion strains, locus YLR262C, strain YPT6 (second series), stronger effect = lower value 0.958 | S. cerevisiae deletion strains, locus YLR262C, strain YPT6, stronger effect = lower value 0.98 | S. cerevisiae deletion strains, locus YLR268W, strain sec22, stronger effect = lower value 0.993 | S. cerevisiae deletion strains, locus YLR320W, strain mms22, stronger effect = lower value 0.956 | S. cerevisiae deletion strains, locus YLR330W, strain CHS5, stronger effect = lower value 0.997 | S. cerevisiae deletion strains, locus YLR342W, strain FKS1 (second series), stronger effect = lower value 1.01 | S. cerevisiae deletion strains, locus YLR342W, strain FKS1, stronger effect = lower value 0.993 | S. cerevisiae deletion strains, locus YLR357W, strain rsc2, stronger effect = lower value 0.977 | S. cerevisiae deletion strains, locus YLR370C, strain arc18, stronger effect = lower value 0.98 | S. cerevisiae deletion strains, locus YLR371W, strain rom2, stronger effect = lower value 0.997 | S. cerevisiae deletion strains, locus YLR384C, strain iki3, stronger effect = lower value 0.976 | S. cerevisiae deletion strains, locus YLR418C, strain cdc73, stronger effect = lower value 0.995 | S. cerevisiae deletion strains, locus YML016C, strain PPZ1, stronger effect = lower value 1 | S. cerevisiae deletion strains, locus YML032C, strain rad52, stronger effect = lower value 1.01 | S. cerevisiae deletion strains, locus YML120C, strain ndi1, stronger effect = lower value 0.959 | S. cerevisiae deletion strains, locus YML124C, strain tub3, stronger effect = lower value 0.996 | S. cerevisiae deletion strains, locus YMR058W, strain fet3, stronger effect = lower value 0.973 | S. cerevisiae deletion strains, locus YMR078C, strain ctf18, stronger effect = lower value 0.98 | S. cerevisiae deletion strains, locus YMR125W, strain sto1, stronger effect = lower value 1 | S. cerevisiae deletion strains, locus YMR129W, stronger effect = lower value 0.991 | S. cerevisiae deletion strains, locus YMR205C, strain PFK2, stronger effect = lower value 0.954 | S. cerevisiae deletion strains, locus YMR223W, strain ubp8, stronger effect = lower value 0.962 | S. cerevisiae deletion strains, locus YMR231W, strain pep5, stronger effect = lower value 0.985 | S. cerevisiae deletion strains, locus YMR307W, strain GAS1, stronger effect = lower value 1.08 | S. cerevisiae deletion strains, locus YNL067W, strain RPL9B, stronger effect = lower value 1.02 | S. cerevisiae deletion strains, locus YNL071W, strain lat1, stronger effect = lower value 0.989 | S. cerevisiae deletion strains, locus YNL128W, strain TEP1, stronger effect = lower value 0.991 | S. cerevisiae deletion strains, locus YNL183C, strain NPR1, stronger effect = lower value 0.942 | S. cerevisiae deletion strains, locus YNL209W, strain ssb2, stronger effect = lower value 0.989 | S. cerevisiae deletion strains, locus YNL233W, strain BNI4, stronger effect = lower value 1.04 | S. cerevisiae deletion strains, locus YNL248C, strain rpa49, stronger effect = lower value 0.993 | S. cerevisiae deletion strains, locus YNL250W, strain rad50, stronger effect = lower value 0.975 | S. cerevisiae deletion strains, locus YNL271C, strain bni1, stronger effect = lower value 1 | S. cerevisiae deletion strains, locus YNL298W, strain CLA4, stronger effect = lower value 0.978 | S. cerevisiae deletion strains, locus YNL307C, strain MCK1, stronger effect = lower value 0.994 | S. cerevisiae deletion strains, locus YNL322C, strain KRE1 (second series), stronger effect = lower value 0.983 | S. cerevisiae deletion strains, locus YNL322C, strain KRE1, stronger effect = lower value 0.993 | S. cerevisiae deletion strains, locus YNR049C, strain mso1, stronger effect = lower value 0.975 | S. cerevisiae deletion strains, locus YNR052C, strain pop2, stronger effect = lower value 0.986 | S. cerevisiae deletion strains, locus YOL006C, strain TOP1, stronger effect = lower value 1.04 | S. cerevisiae deletion strains, locus YOL012C, strain htz1 1.4 | S. cerevisiae deletion strains, locus YOL147C, strain pex11, stronger effect = lower value 0.985 | S. cerevisiae deletion strains, locus YOR001W, strain rrp6, stronger effect = lower value 0.981 | S. cerevisiae deletion strains, locus YOR061W, strain CKA2, stronger effect = lower value 1 | S. cerevisiae deletion strains, locus YOR069W, strain VPS5, stronger effect = lower value 0.988 | S. cerevisiae deletion strains, locus YOR070C, strain gyp1, stronger effect = lower value 0.992 | S. cerevisiae deletion strains, locus YOR080W, strain dia2, stronger effect = lower value 0.969 | S. cerevisiae deletion strains, locus YOR083W, strain WHI5, stronger effect = lower value 0.957 | S. cerevisiae deletion strains, locus YOR106W, strain vam3, stronger effect = lower value 0.951 | S. cerevisiae deletion strains, locus YOR136W, strain idh2, stronger effect = lower value 0.996 | S. cerevisiae deletion strains, locus YOR144C, strain elg1, stronger effect = lower value 1.01 | S. cerevisiae deletion strains, locus YOR184W, strain ser1, stronger effect = lower value 0.991 | S. cerevisiae deletion strains, locus YOR231W, strain MKK1, stronger effect = lower value 0.975 | S. cerevisiae deletion strains, locus YOR265W, strain rbl2, stronger effect = lower value 0.983 | S. cerevisiae deletion strains, locus YOR270C, strain vph1, stronger effect = lower value 0.968 | S. cerevisiae deletion strains, locus YOR290C, strain snf2, stronger effect = lower value 0.936 | S. cerevisiae deletion strains, locus YOR316C, strain cot1, stronger effect = lower value 0.99 | S. cerevisiae deletion strains, locus YPL051W, strain arl3, stronger effect = lower value 0.99 | S. cerevisiae deletion strains, locus YPL078C, strain atp4, stronger effect = lower value 0.974 | S. cerevisiae deletion strains, locus YPL106C, strain sse1, stronger effect = lower value 0.944 | S. cerevisiae deletion strains, locus YPL240C, strain hsp82, stronger effect = lower value 0.985 | S. cerevisiae deletion strains, locus YPL256C, strain CLN2, stronger effect = lower value 0.955 | S. cerevisiae deletion strains, locus YPR119W, strain clb2, stronger effect = lower value 0.997 | S. cerevisiae deletion strains, locus YPR141C, strain kar3, stronger effect = lower value 0.989 | S. cerevisiae deletion strains, locus YPR163C, strain tif3, stronger effect = lower value 0.975 | S. cerevisiae deletion strains, locus YPR167C, strain met16, stronger effect = lower value 0.985 | S. cerevisiae deletion strains, strain wtn01, stronger effect = lower value 1 | S. cerevisiae strains, strain wild type, stronger effect = lower value 1
